MITF primary – inhibitors of human MITF; O75030; AlphaScreen MITF homodimerization, bead proximity signal; inhibition, % at 2.6 µM; 650,000 compounds, 0.91% hits; AID 1259374; in the data active = inhibition above about 50%;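 also: 0% = vehicle wells with protein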
FBW7 act – human FBW7 E3 ligase activation, primary screen. Q969H0. AlphaScreen FBW7–phospho-cyclin E peptide binding, activator screen. normalized activity (activation), % at 26.1 µM. 650,000 compounds, 0.13% hits. AID 1259310; in the data active = normalized activity above about 1.9%;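 also: purified mutant Fbw7 with reduced substrate affinity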
TEAD-YAP block – TEAD-YAP interaction inhibition | HEK-TIYL cells, TEAD-Gal4/YAP UAS-luciferase luminescence | inhibition, % at 9.12 µM | 640,000 compounds, 1.4% hits | AID 1259422; in the data active = inhibition above about 32%;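 also: 0% = median of test compound wells and 100% = reference inhibitor wells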
GPR151 activ – activators of human GPR151; Q8TDV0; PathHunter beta-arrestin GPR151 cells, luminescence; activation, % at 11.2 µM; 650,000 compounds, 1% hits; AID 1508602; in the data active = activation above about 4.9%;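 also: 0% = median of compound wells and 100% = cells with positive control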
Target sequence (Q8TDV0 whole entry, looked up): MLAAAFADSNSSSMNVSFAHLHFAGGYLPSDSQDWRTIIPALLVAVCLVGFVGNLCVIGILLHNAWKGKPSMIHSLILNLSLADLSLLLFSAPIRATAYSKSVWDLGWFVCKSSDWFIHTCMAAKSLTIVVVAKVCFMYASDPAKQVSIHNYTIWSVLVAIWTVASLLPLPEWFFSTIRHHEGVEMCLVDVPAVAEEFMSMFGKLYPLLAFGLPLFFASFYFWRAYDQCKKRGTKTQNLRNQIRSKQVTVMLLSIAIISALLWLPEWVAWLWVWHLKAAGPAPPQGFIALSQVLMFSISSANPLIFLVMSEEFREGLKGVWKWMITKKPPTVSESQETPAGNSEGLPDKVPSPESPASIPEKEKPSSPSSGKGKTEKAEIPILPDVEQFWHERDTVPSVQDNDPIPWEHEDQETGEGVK
An asterisk follows results filed as active. Compounds with a hit are over-represented: about 3.5% of the library has one in this group of screens.

SMILES | MITF primary | FBW7 act | TEAD-YAP block | GPR151 activ
CC1=C(C(=O)Nc2cccc(F)c2)C(c2cccs2)C2=C(CC(C)(C)CC2=O)N1 (stereo not given) | -8 | 0 | 58* | 1
CCC(C)n1c(SCc2ccccc2Cl)nc2ccsc2c1=O (stereo not given) | 1 | 0 | 51* | 1
CCCNC(=O)c1ccccc1NC(=O)c1ccc(OC)cc1 | -15 | 0 | 3 | 3
Cc1ccc(-c2c(NC3CCCC3)c(=O)c2=O)cc1C | 12 | 0 | 32* | 1
Cc1ccc(S(=O)(=O)N2c3ccc(C)cc3-c3ccccc3S2(=O)=O)cc1 | -3 | 0 | 50* | 3
COC(=O)c1ccc(NC(=O)c2cc(OC(C)=O)cc(OC(C)=O)c2)cc1 | 2 | 0 | 45* | 1
CN1CCC(=C2c3ccccc3Sc3ccccc32)CC1 | -4 | 0 | 6 | 2
COc1ccc(-c2nnc(N)o2)cc1OC | 3 | 0 | 3 | 0
Nc1ccc2oc(-c3cc(Cl)ccc3Br)nc2c1 | -4 | 0 | 48* | 1
O=C(Cn1cc(NC(=O)c2ccc3c(c2)OCO3)cn1)NC1CCCc2ccccc21 (stereo not given) | -4 | 0 | -4 | 4
COc1ccccc1C(=O)Nc1ccc2nc(SCC(=O)N3CCc4ccccc43)sc2c1 | 3 | 0 | -6 | 0
CCC1(C(=O)c2ccc(C)cc2)C(c2ccccc2)C1(C(=O)OC)C(=O)OC (stereo not given) | -6 | 0 | 0 | 0
O=C(c1cc(-c2ccccc2)n[nH]1)N1CCN(Cc2nc3ccccc3[nH]2)CC1 | 6 | 0 | 2 | -1
COc1ccc(O)c(CN2CCN(Cc3ccccc3OC)CC2)c1 | 69* | 0 | -4 | -1
CC(=O)Nc1ccc(NC(=O)CSc2nnc(-c3ccncc3)n2C)cc1 | -7 | 0 | 4 | -1
Nc1nc2cc3sc(N)nc3cc2s1 | -4 | 0 | -11 | 0
O=C(O)c1ccc2c(c1)C1C=CCC1C(c1cccc3ccccc13)N2 (stereo not given) | 23 | 0 | 49* | 0
Cn1c(=O)c2c(SCC(=O)O)nc(-c3ccco3)nc2n(C)c1=O | -14 | 0 | -13 | 0
O=C(/C=C/c1cccs1)Nc1cc([N+](=O)[O-])ccc1Cl | 15 | 0 | -1 | 1
Cc1ccc(CN2CCN(C(=O)c3ccccc3F)CC2)cc1 | 40 | 0 | -1 | 3
O=C(NCCn1ncc2c(N3CCN(c4ccccc4)CC3)ncnc21)c1ccccc1F | -12 | 0 | 48* | 0
C=CCOC(=O)COc1ccc2c(c1)oc(=O)c1cc(OC)ccc12 | -3 | 0 | 10 | -2
Cc1ccc2c(c1)C(=O)CC1(CCN(CC(N)=O)CC1)O2 | -4 | 0 | -1 | 1
COc1ccccc1NC(=O)Cn1cnc2sc(C(=O)Nc3ccc(C)c(F)c3)c(C)c2c1=O | 12 | 1.9* | -12 | -1
CCN1CCN(C(=O)C2CCN(Cc3cc(Br)c(O)c(OC)c3)CC2)CC1 | 45 | 0 | 2 | -1
SMILES | MITF primary | FBW7 act | TEAD-YAP block | GPR151 activ
Cc1cc(Nc2ccccc2)nc(Nc2ccc(N3CCOCC3)cc2)n1 | 13 | 0 | 35* | 4
CC(=O)c1[nH]c(C)c(C(=O)Nc2cc(Cl)ccc2C)c1C | 17 | 0 | -1 | 0
CCCNc1cc(-c2csc3ccccc23)nc(N)n1 | 3 | 0 | 5 | 0
CCC(C)C(=O)Nc1nnc(SCC(=O)NC2CCCC2)s1 (stereo not given) | 13 | 0 | 5 | 0
O=C(O)c1cccc(NC(=S)N/N=C/c2cc([N+](=O)[O-])ccc2O)c1 | -1 | 0 | 40* | 0
OC(CNCC1CCCO1)COc1ccc(OCC(O)NCC2CCCO2)cc1 (stereo not given) | 12 | 2.3* | 6 | -1
CCOc1cc2sc(N3CCC(C(=O)O)CC3)nc2cc1Br | 1 | 0 | 47* | 2
c1ccc(OCCCn2ccnc2)cc1 | -1 | 0 | 7 | 0
COc1ccccc1CN=C1NC(=O)C(CC(=O)Nc2cccc3ccccc23)S1 (stereo not given) | 4 | 0 | 0 | 0
O=C(CN1C(=O)/C(=C\c2cccc(Cl)c2)Sc2ccccc21)NCc1cccnc1 | 6 | 0 | -7 | 0
CC(C)(C)C(=O)Nc1ccc(-c2nc3ncccc3o2)cc1 | -2 | 0 | 60* | 0
COc1ccc(NC(c2cccnc2)c2ccc3cccnc3c2O)cc1 (stereo not given) | 59* | -2 | 1 | 0
c1ccc(-n2cnc3c(NCc4nc5ccccc5[nH]4)nc(-c4cccs4)nc32)cc1 | 16 | 0 | 14 | 0
COc1ccc(Nc2c3c(nc4ccccc24)CCC3)cc1 | 15 | 1 | 18 | 1
Nc1nc2cc3c(cc2s1)OCCO3 | 6 | 0 | 37* | -2
Cc1cc(NCCc2ccc(O)cc2)nc(Nc2ccc(-n3ccnc3)cc2)n1 | 5 | 0 | 42* | 3
O=C(c1ccc(Cl)cc1)c1cc([N+](=O)[O-])ccc1N1CCOCC1 | 19 | 0 | 53* | -1
COc1ccc(NS(=O)(=O)c2ccc(NC(=O)c3cccc([N+](=O)[O-])c3)cc2)cc1 | 3 | 0 | 33* | 0
Cc1ccc(Cl)cc1N/C(=C/C(=O)c1ccccc1)C(F)(F)F | 17 | 0 | -19 | -1
COc1cccc(-c2cc(C(=O)Nc3cccc(O)c3)no2)c1 | -3 | 0 | 89* | -2
CNC(=O)c1ccccc1Nc1cc(Nc2cccc(C)n2)ncc1C(F)(F)F | 2 | 0 | 82* | 0
N/C(=N\OC(=O)c1ccccc1-c1ccccc1)c1ccc([N+](=O)[O-])cc1 | 8 | 0 | 15 | 2
O=C(CSCc1ccc(Cc2ccc(CSCC(=O)Nc3ccccc3)cc2)cc1)Nc1ccccc1 | 11 | 0 | 35* | -1
Cc1nn(C)cc1CNC(=O)c1cccc2ccccc12 | 7 | 1 | -5 | -1
Cc1[nH]ncc1-c1cc2c(cc1F)nc(C1COc3ccc(Cl)cc3C1)n2CCCN(C)C (stereo not given) | -2 | 0 | -5 | 1
COc1cccc(NC(=O)C(=O)NCc2cccnc2)c1 | 3 | 0 | -49 | 0
CCCOC(=O)c1cccc(-c2ccc(/C=C3\C(=O)N(CCO)C(=O)C(C#N)=C3C)o2)c1 | 0 | 0 | 9 | 0
Cc1ccc(CCC(=O)Nc2ncc(Cc3ccc(Cl)cc3)s2)o1 | 1 | 0 | 57* | 4
CN(C)CCN(Cc1ccccc1)Cc1ccc(O)cc1 | 33 | 0 | -1 | -1

Assay outcomes (PubChem)
